# KCNH2 3.1 block = qHTS for Inhibitors of KCHN2 3.1: Mutant qHTS. U2OS KCNH2 3.1, thallium flux FluxOr; active compounds read low. activity change, % (tested at about 1.8 µM). 340,000 tested, 0.95% active. AID 720553, 2013;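 active means maximum activity change below -70%; inconclusive means maximum activity change from -70% to -50%; inactive means maximum activity change above -50%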;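 further: thallium influx rate constant from kinetic fluorescence after stimulation buffer; on the % scale 0 is the no-effect control and ±100 the full control effect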
#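 FluxOr-based Tl+ influx in U2OS cells transduced with KCNH2 3.1 virus; rate constants normalized to DMSO controls.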
# hERG WT inh = qHTS for Inhibitors of KCHN2 3.1: Wildtype qHTS | U2OS, BacMam KCNH2, thallium flux FluxOr; active compounds read low | activity change, % at 1.84 µM | 340,000 tested, 0.37% active;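 active means maximum activity change below -70%; inconclusive means maximum activity change between -70% and -50%; inactive means maximum activity change above -50%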; further: on the % scale 0 is the no-effect control and ±100 the full control effect
# Target sequence (Q12809 whole entry, looked up): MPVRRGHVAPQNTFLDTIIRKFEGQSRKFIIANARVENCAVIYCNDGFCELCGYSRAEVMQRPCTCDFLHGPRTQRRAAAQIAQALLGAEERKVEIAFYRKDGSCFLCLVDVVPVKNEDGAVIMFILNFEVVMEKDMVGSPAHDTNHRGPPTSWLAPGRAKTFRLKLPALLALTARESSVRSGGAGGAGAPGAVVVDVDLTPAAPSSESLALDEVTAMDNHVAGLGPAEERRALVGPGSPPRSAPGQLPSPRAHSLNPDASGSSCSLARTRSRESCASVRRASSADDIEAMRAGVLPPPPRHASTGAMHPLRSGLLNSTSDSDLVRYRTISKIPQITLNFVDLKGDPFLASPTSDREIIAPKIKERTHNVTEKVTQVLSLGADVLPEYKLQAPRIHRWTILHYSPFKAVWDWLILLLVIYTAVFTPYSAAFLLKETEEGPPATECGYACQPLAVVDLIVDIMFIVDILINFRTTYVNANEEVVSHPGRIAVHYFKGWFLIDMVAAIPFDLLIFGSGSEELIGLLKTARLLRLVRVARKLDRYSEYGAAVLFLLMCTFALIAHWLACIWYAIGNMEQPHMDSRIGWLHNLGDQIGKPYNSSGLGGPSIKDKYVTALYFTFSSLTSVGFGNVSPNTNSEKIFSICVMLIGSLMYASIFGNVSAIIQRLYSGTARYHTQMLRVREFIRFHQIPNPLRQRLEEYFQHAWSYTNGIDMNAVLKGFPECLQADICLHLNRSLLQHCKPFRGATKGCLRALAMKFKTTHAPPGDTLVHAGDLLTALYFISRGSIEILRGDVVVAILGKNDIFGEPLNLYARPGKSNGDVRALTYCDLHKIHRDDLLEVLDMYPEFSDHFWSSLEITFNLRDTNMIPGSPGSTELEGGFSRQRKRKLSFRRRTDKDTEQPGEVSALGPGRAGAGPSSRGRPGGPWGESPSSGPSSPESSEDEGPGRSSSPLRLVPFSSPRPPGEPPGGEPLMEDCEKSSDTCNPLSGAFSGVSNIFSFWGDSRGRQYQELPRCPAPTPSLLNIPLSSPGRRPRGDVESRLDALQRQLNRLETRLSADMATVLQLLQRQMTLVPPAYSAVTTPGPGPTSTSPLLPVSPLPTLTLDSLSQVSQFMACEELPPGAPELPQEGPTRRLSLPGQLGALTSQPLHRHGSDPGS
#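 U2OS cells transduced with wild-type KCNH2 virus are loaded with FluxOr dye for 45 min, and thallium flux is measured in kinetic reads before and after stimulation buffer. Rate constants are normalized to DMSO controls.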
# TRPV1 PAM = HTS Assay for Compounds that Act as Potentiators of the Vanilloid Receptor 1; Transient receptor potential cation channel subfamily V member 1 (Homo sapiens), Q8NER1; TRPV1-expressing cells, Fluo-8 calcium influx, capsaicin EC20 potentiation; potentiation, % at 8.33 µM; 320,000 tested, 0.02% active; AID 540277, 2011; in the data active means potentiation above about 80%; inconclusive means between about 30% and that limit; further: 0% is about no effect
#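 Fluo-8 calcium influx in TRPV1-expressing cells, kinetic read (ex 480/em 520 nm). Compound added and read 3 min for agonist activity, followed by capsaicin at EC20 final and 2 min further read for enhancement.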
# TRPV1 agonist = HTS Assay for Compounds that Act as Agonists of the Vanilloid Receptor 1; Transient receptor potential cation channel subfamily V member 1 (Homo sapiens), Q8NER1; TRPV1-expressing cells, Fluo-8 calcium influx, agonist mode; activation, % at 8.33 µM; 320,000 tested, 0.19% active; in the data active means activation above about 80%; inconclusive means between about 30% and that limit; further: 0% is about no effect
#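 TRPV1-expressing cells were cultured overnight at 35.5C and loaded with Fluo-8 calcium dye for 40 to 90 min at room temperature. After a 10 s baseline, compound was added and calcium influx was read kinetically for 3 min (ex 480/em 520 nm).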
# * hit, by the source's call; i = inactive; ? = inconclusive; · = no result shown. Most compounds without a hit are left out; they make up all but 1.2% or so of the library.
SMILES,KCNH2 3.1 block,hERG WT inh,TRPV1 PAM,TRPV1 agonist
Cc1nc(NCCN2CCOCC2)c2oc3ccccc3c2n1,-7,0,-3,0
Cc1ccc(NC(=O)C2COc3ccccc3O2)cc1 (stereo not drawn),-17,-26,-1,?
CCOC(=O)[C@H]1[C@H]2COc3ccc(C)cc3[C@@H]2N2C(=O)CN(C)C(=O)[C@@]12C,5,5,·,·
CCOC(=O)[C@H]1[C@H]2COc3ccc(C)cc3[C@@H]2N2C(=O)c3cc(F)ccc3NC(=O)[C@@]12C,·,·,18,91*
OCC1OC(n2cnc3c(SCc4ccccc4)nc(F)nc32)C(O)C1O (stereo not drawn),-6,-6,·,·
Cc1cccc(NC(=O)Oc2ccc(Cl)c3cccnc23)c1,11,-4,·,·
COC(=O)c1cc(C(=O)c2cc(Cl)ccc2O)coc1=N,-5,-172*,17,-2
CCOC(=O)Cc1nn[nH]n1,-128*,-7,-6,-1
Cc1nn(CC(=O)OCCOc2ccc(Br)cc2)c(C)c1[N+](=O)[O-],-73*,-15,1,0
COc1ccc(CN2CCC[C@]3(N[C@H](c4ccc(OC)cc4)[C@@H]4C(=O)N(C)C(=O)[C@@H]43)C2=O)cc1,-2,1,·,·
CC(C)Oc1ccc(C(=O)OCC(=O)c2ccc[nH]2)cc1,1,-3,·,·
Cc1ccc(NC(=O)c2ncn(CC(=O)N[C@H](C)c3cccc4ccccc34)n2)cc1C,-15,2,·,·
CCOc1ccc(S(=O)(=O)N2CCC(C(=O)OC(C)C(=O)NC3CCCCC3C)CC2)cc1 (stereo not drawn),-144*,-203*,-5,1
CCC(=O)c1ccc(N2CCN(C(=O)Cc3ccccc3)CC2)c(F)c1,2,-3,-26,27
CC(C)(C)c1ccc(C(=O)NNC(=O)CNC(=O)c2cccs2)cc1,-6,6,·,·
Cc1cccc(OCC(=O)Nc2ccc3c(c2)nc(CN2CCCCC2)n3C)c1,-15,15,4,0
O=C(NNS(=O)(=O)c1ccc(Cl)cc1)c1cccs1,-8,-4,8,1
COc1cccc(CN(C)C(=O)c2cccc(S(=O)(=O)N3CCN(c4ccc(F)cc4)CC3)c2)c1OC,-159*,0,0,13
CN(CCc1ccccc1)C(=O)c1ccc(NC(=O)Cc2ccc(NC(=O)C3CCN(C(=O)C4CC4)CC3)cc2)cc1,-73*,3,·,·
COc1ccc(CCNC(=O)Cn2c(=O)n(CC3CCCO3)c(=O)c3cc(OC)c(OC)cc32)cc1OC (stereo not drawn),-141*,29,3,-2
Cc1cc(C)n(-c2nc3ccccc3n3cnnc23)n1,-103*,3,1,-2
Cc1ccc(-n2cccn2)c(CN2CCCC(C(=O)c3ccc4c(c3)OCO4)C2)c1 (stereo not drawn),-94*,?,4,0
O=C1CCN(CCc2ccccc2)CCN1[C@H](CO)c1ccccc1,4,-5,-13,-1
COc1ccc(C(=O)NC2CC2)cc1OC1CCN(Cc2ccc(F)cc2Cl)CC1,-93*,-75*,·,·
N#CCCN(CCCN1CCOCC1)CN1C(=O)c2ccccc2C1=O,13,8,·,·
SMILES,KCNH2 3.1 block,hERG WT inh,TRPV1 PAM,TRPV1 agonist
O=C(COC(=O)COc1ccc(Br)cc1)NC1CCS(=O)(=O)C1 (stereo not drawn),4,5,·,·
COc1ccc(C2=Nc3ccc(C)cc3C(c3ccccc3)N2CC(=O)NN)cc1 (stereo not drawn),-190*,-16,11,2
CN(C)CCCN(C(=O)CCc1ccccc1)c1nc2ccc(F)cc2s1,-7,25,4,-2
O=C1CCC(C(=O)OCC(=O)Nc2ccc(SC(F)F)cc2)=NN1,2,4,·,·
COc1ccc(C(CCNCc2ccc(N(C)C)cc2)c2ccccc2)cc1 (stereo not drawn),-85*,-30,6,6
CC(C)CNC(=O)C1CCN(c2ccc(S(=O)(=O)N3CCOCC3)cc2Cl)CC1,13,-8,-40,-2
O=C(NC(=S)Nc1cc([N+](=O)[O-])ccc1Cl)c1ccccc1,-154*,-168*,-7,8
COc1ccc(NC(=O)c2sc3ncnc(N4CCN(c5ccccn5)CC4)c3c2C)cc1Cl,-114*,-118*,9,0
CC(C)(C)C(=O)Nc1ccc(C(=O)COC(=O)c2ccccn2)cc1,-4,-12,·,·
COc1ccc(-c2cc(C(=O)Nc3ccc(OC)cc3OC)no2)cc1,-108*,2,27,-5
CCCCCCSc1ccc(-c2nc3ccc(C)cn3c2NCc2ccccc2)cc1OC,-91*,-20,24,?
CC(C)(C)OC[C@H](NC(=O)c1[nH]cnc1C(=O)Nc1ccccc1F)C(=O)OC(C)(C)C,-10,2,·,·
CC(=O)c1cccc(NC(=O)/C=C/c2ccc([N+](=O)[O-])s2)c1,-8,-2,-18,84*
Oc1ccc(Cl)cc1C1C=C(c2ccc3c(c2)OCO3)NC(c2cc(Br)ccc2F)N1 (stereo not drawn),·,·,-13,7
CC(C)N1C(=O)S/C(=C/c2ccc(Sc3nc4ccccc4[nH]3)o2)C1=O,3,-130*,0,?
CC1(C)CC(=O)C(CSC(=O)c2ccccc2)C(=O)C1,4,0,·,·
O=C(CC1CCCC1)N1CCCC(Nc2cccc(F)c2)C1 (stereo not drawn),-6,-6,-11,84*
CCOc1cccc(CN2CCC(n3nccc3NC(=O)c3ccc4c(c3)OCO4)CC2)c1,-5,19,-9,2
O=C(Cc1ccc([N+](=O)[O-])cc1)N1CCN(c2ccc([N+](=O)[O-])cc2)CC1,-91*,?,-9,?
COc1ccc([C@H]2N[C@]3(CCCN(Cc4ccco4)C3=O)[C@H]3C(=O)N(Cc4ccccc4)C(=O)[C@@H]23)cc1,-4,-5,·,·
O=C(NCCSCc1c(F)cccc1Cl)Nc1ccccc1,-5,-3,17,83*
O=C(OCc1cn([C@@H]2CN(Cc3cccs3)[C@@H](c3ccccc3)C[C@H]2O)nn1)c1ccccc1,-5,-3,·,·
O=C(CCc1nc2ccccc2[nH]1)NCc1ccc2c(c1)OCO2,-3,-13,13,1
O=C(Nc1cccc2cccnc12)OCc1ccccc1,·,·,9,0
C=C1CC2C=C(NC(C)=O)CC(C1)C2 (stereo not drawn),-83*,-7,-4,0

# Screening data deposited in PubChem by National Center for Advancing Translational Sciences (NCATS).
